Measurements reported in PubChem BioAssay AID686978 (National Center for Advancing Translational Sciences (NCATS), 2013).
The whole screen tested about 420,000 compounds, of which about 64,000 (15%) were called active. Inconclusive results (about 27%) are left out. The call rests on the fitted dose curve; in most records, active means well fitted inhibition curve with a large enough effect; inconclusive means small, poorly fitted or top-dose-only effect; inactive means flat fitted curve, though single readings scatter. Only a sample is shown. A call without a number means that no potency is given here.

experiment: qHTS for Inhibitors of human tyrosyl-DNA phosphodiesterase 1 (TDP1): qHTS in cells in absence of CPT; settings: DT40 Tdp1-/- hTDP1 cells, no CPT, ATP luminescence, 48 h; activity change, negative = growth inhibition: at 46.2 µM (top of the series); further: nearly all actives have a fitted effect of over 55% in size
In short: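 Luminescent ATP content (CellTiter-Glo) served as the growth readout. Knockout chicken DT40 cells expressing human TDP1 were exposed to compounds without camptothecin for a minimum 48 hr at 37 °C.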
Potency means the concentration at half of the fitted maximal effect.

| Compound | Potency |
| --- | --- |
| COCCCNC(=O)c1ccc(CNS(=O)(=O)c2ccc(NC(C)=O)cc2)cc1 | inactive |
| C=CCn1c(=N)n(CC(O)COc2ccc(OC)cc2)c2ccccc21 (centres undefined) | 20.6 µM (active) |
| O=C(Nc1ccccc1F)c1ccc(S(=O)(=O)N2CCCCCC2)cc1 | inactive |
| CN(NC(=O)C1CC(=O)N(c2ccccc2)C1)C1=NS(=O)(=O)c2ccccc21 (centres undefined) | inactive |
| O=C(CSc1nnc(-c2c[nH]c3ccccc23)o1)c1ccccc1 | inactive |
| CCOc1ccc(C(CC(=O)O)n2cnnn2)cc1OC (centres undefined) | inactive |
| CSc1ncnc2c1ncn2CCCNCc1ccco1 | inactive |
| CC(=O)c1cc(CN2CCC(n3nccc3NC(=O)c3ccccc3Cl)CC2)cs1 | inactive |
| Cc1cc(OCCCN2CCN(Cc3ccccc3)CC2)ccc1[N+](=O)[O-] | 11.6 µM (active) |
| CCCn1nc(Oc2nc(NC(C)C)nc(N(C)C)n2)ccc1=O | inactive |
| Cc1cc(CNC(=O)C2CCC(=O)N(CCc3ccc(Cl)cc3)C2)no1 (centres undefined) | inactive |
| CC(=O)CC(CC(=O)NC1CCCCC1)c1ccccc1 (centres undefined) | inactive |
| CCCCC(CCC(=O)Nc1ccc(C(=O)OCC)cc1)C(=O)O (centres undefined) | inactive |
| CN(CC(=O)NCCN1CCOCC1)S(=O)(=O)c1ccc(F)cc1 | inactive |
| CCC(CC)C(=O)Nc1c2c(nn1-c1ccc(C)cc1)CS(=O)(=O)C2 | inactive |
| Cc1ccc(S(=O)(=O)N(C)c2ccc(OCC(=O)OCC(=O)N(CC#N)c3ccccc3)cc2)cc1 | inactive |
| COc1cc2ccccc2cc1C(=O)Nc1nc(C)c(C(C)=O)s1 | inactive |
| Cc1[nH]n(-c2ccccc2)c(=O)c1N=Nc1ccccc1C(=O)N1CCCCC1 | inactive |
| COc1ccc(N(C)C(=O)CCS(=O)(=O)c2cccc3nsnc23)cc1 | inactive |
| Cc1cc(N2C(=O)C(=O)/C(=C(/O)c3ccc(Cl)cc3)C2c2cccc(Br)c2)no1 (centres undefined) | inactive |
| C=CCOc1ccc(/C=C2\SC(=S)N(CCC(=O)O)C2=O)cc1 | inactive |
| O=C(CSc1ccc(-c2ccco2)nn1)Nc1cccc(F)c1 | 20.6 µM (active) |
| O=C(NC(=S)NC1CCCCC1)c1ccc(Cl)cc1 | inactive |

| Compound | Potency |
| --- | --- |
| CCC(C)C(CO)NC(=O)/C=C/[C@H]1O[C@@H](n2cnc3c(NC(=O)c4ccccc4)ncnc32)[C@H](O)[C@@H]1O (some centres undefined) | inactive |
| O=c1c(-c2ccccc2)cnc2n1CCS2 | inactive |
| O=C(CSc1nnc2scc(-c3ccc(F)cc3)n12)NCc1ccco1 | inactive |
| CCOC(=O)c1c(NC(=O)CN2C(=O)NC3(CCC(C)CC3)C2=O)sc(C)c1CC (centres undefined) | inactive |
| Cc1cc(C)n2nc(C(=O)OCC(=O)N(CCC#N)c3ccc(F)cc3)nc2n1 | inactive |
| COc1ccc(C2CC(c3ccc(C)cc3)Nc3nc(N)nn32)cc1 (centres undefined) | inactive |
| COc1cccc(CNC(=O)c2ccc3c(c2)sc2nc(-c4cccc(OC)c4)cn23)c1 | 4.11 µM (active) |
| Nc1c(C(=O)OCC(=O)Nc2ccc(OC(F)F)cc2)[nH]c(=O)[nH]c1=O | inactive |
| CC(=O)NC(Cc1ccccc1)C(=O)NC1CCN(c2ncccc2[N+](=O)[O-])CC1 (centres undefined) | inactive |
| CCCS(=O)(=O)NC(=O)C1(C)CCCN(C(=O)c2ccnc(Cl)c2)C1 (centres undefined) | inactive |
| Cc1ccccc1C(=O)NNC(=O)CN1C(=O)c2ccccc2C1=O | inactive |
| CN(C)CCCn1c(SCCN2C(=O)c3ccccc3C2=O)nc2ccccc2c1=O | inactive |
| Brc1ccc(CSc2ccc(-c3ccco3)nn2)cc1 | inactive |
| CCCCc1c(-c2ccc(Cl)cc2)ncn1CCc1ccccc1OC | 3.26 µM (active) |
| CCN1CCN(C(=O)CCN2C(=O)c3ccccc3C2=O)CC1 | inactive |
| Cc1ccc(C)c(NC(=O)COC(=O)CSc2ccccc2)c1 | inactive |
| O=C(O)c1ccc(NS(=O)(=O)c2cccc3nsnc23)cc1 | inactive |
| CC(=O)Nc1ccc(-c2cn3cccnc3n2)cc1 | inactive |
| Cc1ccc(OCC(=O)Nc2ccc(N3CCN(C(=O)c4ccco4)CC3)cc2)c(C)c1 | 8.2 µM (active) |
| O=C(N/C(=C\c1ccc([N+](=O)[O-])cc1)C(=O)N1CCCCC1)c1ccco1 | inactive |
| CCN(CCCCOC(=O)c1ccc(OC)c(OC)c1)C(C)Cc1ccc(OC)cc1 (centres undefined) | inactive |
| CC(C[N+](C)(C)C)OC(N)=O (centres undefined) | inactive |
| COc1cccc(Cn2c(=O)c(-c3cc(F)cc(F)c3)nc3cnc(OC)nc32)c1 | 0.116 µM (active) |

| Compound | Potency |
| --- | --- |
| CCOC(=O)c1cnc2nc(SCc3ccccc3Cl)[nH]n2c1=O | inactive |
| Cc1cc2nc(C(F)(F)F)cc(-c3cccs3)n2n1 | inactive |
| CN(c1ccc(OCC(=O)NC2=NCCS2)cc1)S(=O)(=O)c1ccc(F)cc1 | inactive |
| COc1ccc(S(=O)(=O)Nc2ccccc2C(=O)N2CCCC2)cc1C | inactive |
| C[C@H]1[C@H]2c3nc4ccccc4n3C[C@H]1ON2C1CCCCC1 | inactive |
| Cc1ccc(CSCC(=O)N(C)CC(=O)Nc2cccc(F)c2)cc1 | inactive |
| CC(C)C(=O)Nc1c2c(nn1-c1ccccc1)CSC2 | inactive |
| COc1ccc([N+](=O)[O-])cc1NC(=O)c1ccc(N(Cc2ccccc2C)S(C)(=O)=O)cc1 | inactive |
| Cc1ccc(N2C(=O)C3CC3C2=O)cc1 (centres undefined) | inactive |
| Cc1cccc(N2CCN(C(=O)c3ccc(Nc4nc5ccccc5n5nnnc45)cc3)CC2)c1C | inactive |
| CC(C)(C)c1cc(C(=O)N/N=C/c2ccc([N+](=O)[O-])s2)n[nH]1 | 11.6 µM (active) |
| Cc1onc(-c2ccccc2)c1-c1nnc(COC(=O)c2ccc(N(C)C)cc2)o1 | 20.6 µM (active) |
| COc1ccc(C(=O)Nc2cc(C)ccc2NC(=O)COc2ccccc2)cc1 | inactive |
| O=C1OC[C@@H]2CCCN2C(=O)[C@H](CC(=O)N(CCO)Cc2ccccc2)C/C=C\CC[C@@H]1Cc1ccc(F)cc1 | 18.4 µM (active) |
| O=C(O)CCCC(=O)Nc1ccccc1-n1ccnc1 | inactive |
| O=C(NC1CCCC1)C(c1ccc(N2CCOCC2)cc1)N(C(=O)c1ccco1)c1ccccc1F (centres undefined) | inactive |
| COCOCCn1cc(CN2CCS(=O)(=O)N(Cc3ccc(-c4ccccc4)cc3)C(CC(C)C)C2=O)nn1 (centres undefined) | 18.4 µM (active) |
| O=C(NC(=O)c1ccc(Cl)c(Cl)c1)OC1CCS(=O)(=O)C1 (centres undefined) | inactive |
| NC(=O)COc1ccc(/C=N/NC(=O)C2CCCN2S(=O)(=O)c2ccc(Cl)cc2)cc1 (centres undefined) | inactive |
| CCOC(=O)CSc1nccc(N(C)C)c1C#N | inactive |
| Cc1ccc(C(=O)NNC(=O)c2ccncc2)cc1S(=O)(=O)N1CCCCC1 | inactive |
| CCCCN(C(=O)COc1ccc(NC(C)=O)cc1)C1CCS(=O)(=O)C1 (centres undefined) | inactive |
| CCNC(=O)N1CCN(S(=O)(=O)c2ccc3c(c2)OCCCO3)CC1 | inactive |
